Screening data from PubChem BioAssay.
AMA1 RON2 block – disrupts binding of P. falciparum AMA1 to RON2; actives 0.2% (n = 360,000); Potency, µM (titrated, usually from 58.2 µM), most hits filed as inhibitors; AlphaScreen AMA1-biotinylated RON2 peptide binding; AID 720542; also: nearly all actives have a fitted effect of over 45% in size
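AMA1 (3D7) with his tag at 25 nM final met compounds first, then biotinylated RON2 peptide at 25 nM; detection used donor plus acceptor beads, 10 µg/mL apiece, read by AlphaScreen after 30 min at room temperature.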
Pf growth 96h – P. falciparum growth inhibition at 96 hour, primary screen for plastid delayed-death inhibitors; P. falciparum luciferase reporter growth, 96 h; Potency, µM (highest dose often 28.7 µM), hits mostly inhibitors; actives 6.9% (n = 320,000); AID 504834
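Parasite growth measured via integrated firefly luciferase reporter in P. falciparum. Infected erythrocytes at 2% hematocrit, 0.05% parasitemia final were treated 96 hours at 37 C under 5% CO2, and luminescence was read.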
SARS PLP yeast – inhibitors of SARS-CoV papain-like protease in yeast | S. cerevisiae expressing SARS-CoV PLpro, growth rescue | Potency, µM (doses to about 32.9 µM), hits mostly activators | AID 485353 | actives 0.19% (n = 330,000); calls by dose curve; also: nearly all actives have a fitted effect of over 55% in size
Pf growth 48h – P. falciparum growth inhibition at 48 hours (one generation). P. falciparum luciferase growth in erythrocytes, 48 h. Potency, µM (top dose mostly 28.7 µM), most hits filed as inhibitors. actives 5.9% (n = 310,000). AID 504832
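Luminescence readout; reporter = integrated firefly luciferase in P. falciparum. RBC culture at 2% hematocrit, 0.1% parasitemia final, 37 C/5% CO2; decreased signal taken as growth inhibition.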
Hits are given with their value; i = inactive; ? = inconclusive; nt = not tested or not shown; [ ] = remark or other dose. Most compounds without a hit are left out; they make up all but 9.4% or so of the library. Unless noted, calls follow the shape of the dose curve; as a rule, active = well fitted curve in the direction sought with a large enough effect; inconclusive = small, poorly fitted or top-dose-only effect, or another doubt; inactive = no such curve, though single readings can be large; an effect the other way counts as inactive or inconclusive.

SMILES	AMA1 RON2 block	Pf growth 96h	SARS PLP yeast	Pf growth 48h
O=C(NCCc1ccc(C(F)(F)F)cc1)c1ccc(Cl)nc1	i	i	i	?
C=CCn1c(NCc2ccc(OC)cc2O)nc2ccccc21	i	2.9µM	i	?
O=C1[C@H]2[C@@H](c3ccc(Cl)cc3)N3C(=O)N(c4cccc(Cl)c4)C(=O)[C@@]3(Cc3ccccc3)[C@H]2C(=O)N1C1CCCCC1	i	5.9µM	i	2.1µM
CC(=O)Oc1ccc(Cl)cc1/C=C/c1ccc2ccccc2n1	i	?	i	2.6µM
CCOc1ccc(NC(=O)Cc2nnc(SCC(=O)N3CCOCC3)n2C)cc1	i	i	i	i
COc1ccc(CNC(=O)/C=C/c2cc([N+](=O)[O-])ccc2OC(F)F)cc1	i	i	i	nt
Cc1nn(CCCC(=O)NCc2ccccc2)c(=O)c2nn(-c3ccccc3)c(C)c12	i	i	i	?
CC(C)Cn1c2c(c(O)c(C(=O)Nc3ccc(F)cc3)c1=O)CCCC2	i	i	i	i
COC(=O)c1ccc(C23CC4(C2)[C@H](CN(CC2CCCCC2)[C@@H]4c2ccccc2)C3c2ccc(Cl)nc2)cc1 (some centres undefined)	i	9.28µM	i	9.28µM
Cc1nn(CC(=O)N2CCCC2)c(=O)c2nn(-c3ccccc3)c(C)c12	i	?	i	i
COc1cccc2sc(N3CCN(c4nc5ccccc5s4)CC3)nc12	i	i	i	i
CC(C)c1ccc(S(=O)(=O)Nc2ccc(O)c(Sc3ncn[nH]3)c2)cc1	i	?	i	i
Nc1nc(Cl)nc2c1ncn2[C@@H]1O[C@H](CO)[C@@H](O)[C@H]1O	i	6.6µM	i	?
CCOC(=O)c1ccc(N2Cc3ccccc3C2)cc1O	i	i	i	4.1µM
O=C1C(Cl)=C(N2CCCCC2)C(=O)C(Cl)=C1c1cnc(N2CCCCC2)s1	8.91µM	i	i	10.4µM
Cc1ccsc1C=Nc1ccc(O)cc1	i	i	i	?
COc1cccc(CNC(=O)c2cc(C3CC3)nc3c2cnn3C(C)C)c1	i	3.3µM	i	4.7µM
CCCCSc1nnc(-c2ccc(NC(C)=O)cc2)n1C	i	7.4µM	i	i
Cc1cccc2[nH]c(-c3ccc(NC(=O)c4ccco4)cc3)nc12	i	0.41µM	i	i
COc1ccc(-c2cc(C(F)(F)F)nc(S(=O)(=O)CCCC(=O)Nc3cccnc3Cl)n2)cc1OC	i	i	i	11.7µM
CC1=CC(C)(C)N(C(=O)CNC2CCCCC2)c2cc(C)ccc21	i	?	i	9.3µM
CCOC(=O)N1CCN(Cc2nnc(-c3ccccc3C)o2)CC1	i	0.74µM	i	i
C=CCn1c(C)cc(C(=O)CSc2nnc(-c3cccc(S(=O)(=O)N(CC)CC)c3)o2)c1C	i	?	i	10µM
Cn1c(N2CCOCC2)nc2c1c(=O)n(Cc1ccc(Cl)cc1)c(=O)n2C	i	nt	nt	nt
CCC(=O)N1CCN(c2ccc(Cl)cc2NC(=O)c2ccc3c(c2)OCCO3)CC1	i	i	nt	?
SMILES	AMA1 RON2 block	Pf growth 96h	SARS PLP yeast	Pf growth 48h
COc1ccc(S(=O)(=O)NCc2ccccn2)cc1OC	i	i	i	i
Nc1c(C(=O)CSc2nncn2-c2ccccc2)c(=O)[nH]c(=O)n1C1CC1	i	12µM	i	?
CCCc1cc(C(=O)N2CCN(C(c3ccccc3)c3ccccc3)CC2)no1	i	?	i	11.7µM
O=C(COC(=O)c1ccc(Br)cc1)NCc1ccccc1	i	i	i	i
Cc1csc(N2CCN(c3cc4nc(-c5ccncc5)[nH]c4cc3Cl)CC2)n1	i	?	i	?
CCOC(=O)C1CCCN(C(=O)CN2CCN(Cc3ccc(Cl)cc3)C2=O)C1 (centres undefined)	i	1.7µM	i	i
CC(=O)NC12CC3CC(C1)CC(C(=O)N1CCN(S(=O)(=O)c4cccc(C(F)(F)F)c4)CC1)(C3)C2	i	?	i	13µM
O=C(O)c1cc(NS(=O)(=O)c2cccs2)cc(NS(=O)(=O)c2cccs2)c1	i	i	i	?
CC(=O)/C(N=Nc1cccc(C(F)(F)F)c1)=C(\C)O	i	i	i	i
CCOC(=O)N1CCN(C(=O)c2ccccc2NC(=O)c2ccc(C(C)(C)C)cc2)CC1	i	?	i	10µM
